Only some compounds are listed: those with a hit (about 3.2% of all), similar ones and a draw of the others.
PrPC TRFRET = reduces human prion protein on the cell surface; cell surface PrPC, TR-FRET read-out; inhibition, % at 13.8 µM; P04156; actives 0.43% (n = 370,000); AID 720596; in the data active means inhibition above about 24%
GDH-TPI counter = GDH-TPI coupled enzyme inhibition counter-screen; actives 1.2% (n = 360,000); inhibition, % at 4.8 µM; GDH-TPI coupled enzyme counterscreen, NADH absorbance; in the data active means inhibition above about 30%
Mtb FBA inh = inhibits M. tuberculosis FBA enzyme. inhibition, % at 1 µM. AID 588726. P9WQA3. actives 2.3% (n = 360,000). purified M. tuberculosis FBA, fluorescence read-out; in the data active means inhibition above about 27%
Yp Topo-I inh = inhibitors of Yersinia pestis topoisomerase I; Y. pestis Topo-I cleavage product accumulation, plate reader; activity, % at 10 µM; actives 0.064% (n = 360,000); AID 504884; in the data active means activity above about 50%, passing the limit was not always enough
TcdB inh = blocks C. difficile toxin B glycohydrolase activity. TcdB glycohydrolase enzymatic assay, plate reader. inhibition, % at 9.99 µM. actives 0.24% (n = 350,000). AID 652162; in the data active means inhibition above about 10%
Of the large screens only hits and unclear results are named; the others gave an inactive call.

Cc1ccsc1CNS(=O)(=O)c1ccc(F)cc1	none
CC(/C=C1\SC(=O)N(CC(=O)Nc2cccc(O)c2)C1=O)=C\c1ccccc1	GDH-TPI counter 32.9 (no result: TcdB inh)
Cc1[nH]n(-c2ccccc2)c(=O)c1C=Nc1cccc(F)c1	GDH-TPI counter 32.5
O=C(C[C@@H]1C=C[C@H](NC(=O)C2CCC2)[C@@H](CO)O1)NCc1ccccc1Cl	none (no result: PrPC TRFRET, GDH-TPI counter, Mtb FBA inh, Yp Topo-I inh)
COc1ccc(N/N=C(\C#N)C(=N)N2CCOCC2)cc1	none
Cc1[nH]nc2c1C(c1ccc(N(C)C)cc1)C1=C(CC(C)(C)CC1=O)N2 (stereo unspecified)	none
CN1C(=O)c2cc(NC(=O)C3CCOCC3)ccc2OC[C@@H]2O[C@@H](CC(=O)NC3CCCC3)CC[C@H]21	none (no result: PrPC TRFRET, GDH-TPI counter, Mtb FBA inh, Yp Topo-I inh)
N#Cc1c(-c2cccs2)cc(-c2ccccn2)nc1N	Mtb FBA inh 78 (no result: TcdB inh)
CC1(C)Cc2nc(Cl)c(C#N)cc2CO1	TcdB inh 10
CC(C)n1c(O)c(N=NC(=O)CNC(=O)c2cccnc2)c2ccccc21	none
O=C(Nc1ccc(C(=O)O)cc1)/C(=C\c1ccc2c(c1)OCO2)NC(=O)c1ccccc1	GDH-TPI counter 36
COc1ccc2cc3cc(C(=O)NCC4CCCO4)oc3nc2c1 (stereo unspecified)	Mtb FBA inh active (no result: TcdB inh)
O=C(NC1CCCC1)[C@H]1[C@H](CO)[C@H]2Cn3c(ccc(-c4ccc(F)cc4)c3=O)[C@@H]1N2Cc1cocn1	none (no result: PrPC TRFRET, GDH-TPI counter, Mtb FBA inh, Yp Topo-I inh)
COc1ccc(-c2ccc([C@@H]3[C@@H](CO)N4C(=O)CN(C(=O)c5ccccn5)C[C@H]34)cc2)cc1	none (no result: PrPC TRFRET, GDH-TPI counter, Mtb FBA inh, Yp Topo-I inh)
CC(=O)c1ccc(NC(=O)/C(=C\c2ccco2)NC(=O)c2ccco2)cc1	GDH-TPI counter 31
O=c1[nH]c(-[n+]2ccc3ccccc3c2)c(/C=N/N=C(\[O-])c2ccccc2)s1	GDH-TPI counter 31
CC(C)Cc1nnc(NC(=O)c2cc(S(=O)(=O)N(C)C)ccc2N2CCCC2)s1	none
COc1ccc(/C(O)=C2\C(=O)C(=O)N(c3cc(C)on3)C2c2ccccc2OC)cc1C (stereo unspecified)	none (no result: TcdB inh)
c1ccc2[nH]c(-c3cscn3)nc2c1	none
COc1ccc2c3c(c(=O)oc2c1OCC(N)=O)CCCC3	Mtb FBA inh 74.9 (no result: TcdB inh)
COc1ccc(OC)c(C=NNC(=O)c2ccc(NS(=O)(=O)c3cccs3)cc2)c1	GDH-TPI counter 39
O=C(Nc1ccc(C(=O)O)cc1)/C(=C\C=C\c1ccccc1)NC(=O)c1ccc(Br)cc1	GDH-TPI counter 31
Cc1ccc(C(=O)C=Cc2ccc3c(c2)OCO3)c(C)c1	none
Cn1c(CC2C(=O)Nc3ccc(Br)cc32)nc2ccccc2c1=O (stereo unspecified)	none
COc1ccc(C)cc1N(CC(=O)Nc1ccc(S(=O)(=O)N2CCOCC2)cc1)S(C)(=O)=O	none
N#C/C(=N/Nc1ccccc1F)C(=N)N1CCOCC1	GDH-TPI counter 31.7 (no result: TcdB inh)
Cc1cccc(N2C(=O)NC(=O)/C(=C\c3ccc(N4CCOCC4)cc3)C2=O)c1	GDH-TPI counter 31
CCN(CC)S(=O)(=O)c1ccc(Cl)nc1	Mtb FBA inh 63
COc1ccc(NC(=O)C#Cc2ccccc2)cc1OC	GDH-TPI counter 34
COc1ccc(/C=C/c2nnc(NC(=O)COc3ccc(C)cc3)s2)cc1	none (no result: TcdB inh)
COc1ccc(Cn2c(O)c(/C=N/NC(=O)c3ccccc3)c(=O)[nH]c2=O)cc1	GDH-TPI counter 35.0
O=C(Nc1ccc2nc(-c3ccc(Br)o3)[nH]c2c1)c1ccco1	GDH-TPI counter 40 (no result: TcdB inh)
COc1ccc2oc(C(=O)Nc3nccs3)c(C)c2c1	none
CCCCCN(C(=O)CSc1n[nH]c(-c2ccc(C)cc2)n1)c1c(N)n(CCCC)c(=O)[nH]c1=O	none
COc1ccc(Cn2c(O)c(/C=N/NC(=O)c3ccncc3)c(=O)[nH]c2=O)cc1	GDH-TPI counter 42.1
NS(=O)(=O)c1ccc(NC(=S)NCc2ccc3c(c2)OCO3)cc1	TcdB inh 11.8
C[C@H](CO)N1C[C@H](C)[C@H](CN(C)Cc2ccncc2)Oc2c(NS(C)(=O)=O)cccc2C1=O	none (no result: PrPC TRFRET, GDH-TPI counter, Mtb FBA inh, Yp Topo-I inh)
O=C(C1CCC1)N1CCc2cc(S(=O)(=O)N3CCN(c4ccccn4)CC3)ccc21	Yp Topo-I inh 55 (no result: PrPC TRFRET, TcdB inh)
N#CCCCCn1ccc(NC(=O)c2ccc(Cl)cc2O)n1	GDH-TPI counter 32
O=C(C1CCOCC1)N1CC(=O)N2[C@H](C1)[C@H](c1ccc(C#Cc3cccc(F)c3)cc1)[C@@H]2CO	none (no result: PrPC TRFRET, GDH-TPI counter, Mtb FBA inh, Yp Topo-I inh)
NS(=O)(=O)c1cccc(NC(=S)NCc2ccc3c(c2)OCO3)c1	none
CC(C)(C)NC(=O)CSc1nc(N)cc(=O)[nH]1	none
Cc1nn(-c2ccccc2)c2nc(-c3ccncc3)cc(C(=O)NCc3ccco3)c12	none (no result: TcdB inh)
COc1ccc2[nH]c3c(c2c1)CCn1c-3nc2ccccc2c1=O	GDH-TPI counter 58.9 (no result: PrPC TRFRET, TcdB inh)
Cc1ccc2nc3c(cc(C(=O)NCc4ccccc4)c(=N)n3CCCn3ccnc3)c(=O)n2c1	Mtb FBA inh 131
Nc1nc(Cl)cc(NCCc2ccc(O)cc2)n1	TcdB inh 13.5
O=C1C2C3C=CC(C3)C2C(=O)N1c1cccc(-c2nc3ccccc3o2)c1 (stereo unspecified)	none (no result: TcdB inh)
Cc1ccc(-c2ccc3c(c2)O[C@@H](CN(C)C(=O)Nc2ccc(C(F)(F)F)cc2)[C@H](C)CN([C@H](C)CO)S3(=O)=O)cc1	none (no result: PrPC TRFRET, GDH-TPI counter, Mtb FBA inh, Yp Topo-I inh)
CS(=O)(=O)N1CCCC(C(=O)Nc2cccc(F)c2)C1 (stereo unspecified)	none
C/C(=N\NC(=O)c1ccco1)c1ccc(C(=O)O)s1	none
COCCn1c(SCC(=O)Nc2cccc(F)c2)nc2c([nH]c3ccccc32)c1=O	none
CC(=O)Nc1ccc2c(c1)C(=O)N(C)[C@H]1CC[C@H](CC(=O)Nc3cccc(Cl)c3)O[C@@H]1CO2	none (no result: PrPC TRFRET, GDH-TPI counter, Mtb FBA inh, Yp Topo-I inh)
O=C1C(=O)N(CCCn2ccnc2)C(c2ccc(Br)cc2)/C1=C(\O)c1ccc2c(c1)OCCO2 (stereo unspecified)	none
Nc1nc2nccc(-c3ccc(Cl)cc3)n2n1	GDH-TPI counter 34, Mtb FBA inh active (no result: TcdB inh)
COC(=O)C1=CN(C2CC2)C=C(C(=O)OC)C1c1ccccc1OC	Mtb FBA inh 157 (no result: TcdB inh)
CNC[C@H]1Oc2c(N)cccc2C(=O)N([C@@H](C)CO)C[C@@H]1C	none (no result: PrPC TRFRET, GDH-TPI counter, Mtb FBA inh, Yp Topo-I inh)
CO[C@@H]1CN(C)C(=O)c2cc(NC(=O)C3CCC3)ccc2OC[C@@H](C)N(Cc2cccnc2)C[C@@H]1C	none (no result: PrPC TRFRET, GDH-TPI counter, Mtb FBA inh, Yp Topo-I inh)
CCCc1cn(CC[C@@H]2CC[C@@H](NC(=O)C3CC3)[C@@H](CO)O2)nn1	none (no result: PrPC TRFRET, GDH-TPI counter, Mtb FBA inh, Yp Topo-I inh)
CC(=O)c1ccc(N2CCN(C(=O)c3ccc(Cl)c(NC4=NC5CS(=O)(=O)CC5S4)c3)CC2)cc1 (stereo unspecified)	GDH-TPI counter 42
